Where “and” joins values, the source holds several entries; their conditions need not be identical. Identical values can stand only once. Results filed as inconclusive are left out. Where a call stands in place of a potency, no number is given. The source holds several records for some structures; these can differ, active in one and inactive in another. Calls of active or inactive are those of the source. Unless noted, the call rests on the fitted dose curve; in most records, active means well fitted curve in the direction sought with a large enough effect in the repeat runs; inconclusive means weak or mixed curves; inactive means no such curve, though single readings can be large; an effect the other way counts as inactive or inconclusive.
Legend:
[1] = qHTS assay to identify small molecule antagonists of the estrogen related receptor (ERR) signaling pathway from Tox21 library - cell viability counter screen (AID 1224834); further: nearly all actives have a fitted effect of over 30% in size; further: potency means the concentration at half of the fitted maximal effect
Outline: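 After 17.5 h of compound exposure at 37 C, ERR cells are incubated with CellTiter-Fluor for 30 min and fluorescence intensity serves as the viability measure.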

[2] = biological target: Luciferin 4-monooxygenase (Photinus pyralis) (UniProt P08659); experiment: qHTS assay to identify small molecule inhibitors of firefly luciferase (AID 1224835); further: nearly all actives have a fitted effect of over 25% in size; further: potency means the concentration at half of the fitted maximal effect
Luciferin 4-monooxygenase (Photinus pyralis), sequence (P08659 whole entry, looked up): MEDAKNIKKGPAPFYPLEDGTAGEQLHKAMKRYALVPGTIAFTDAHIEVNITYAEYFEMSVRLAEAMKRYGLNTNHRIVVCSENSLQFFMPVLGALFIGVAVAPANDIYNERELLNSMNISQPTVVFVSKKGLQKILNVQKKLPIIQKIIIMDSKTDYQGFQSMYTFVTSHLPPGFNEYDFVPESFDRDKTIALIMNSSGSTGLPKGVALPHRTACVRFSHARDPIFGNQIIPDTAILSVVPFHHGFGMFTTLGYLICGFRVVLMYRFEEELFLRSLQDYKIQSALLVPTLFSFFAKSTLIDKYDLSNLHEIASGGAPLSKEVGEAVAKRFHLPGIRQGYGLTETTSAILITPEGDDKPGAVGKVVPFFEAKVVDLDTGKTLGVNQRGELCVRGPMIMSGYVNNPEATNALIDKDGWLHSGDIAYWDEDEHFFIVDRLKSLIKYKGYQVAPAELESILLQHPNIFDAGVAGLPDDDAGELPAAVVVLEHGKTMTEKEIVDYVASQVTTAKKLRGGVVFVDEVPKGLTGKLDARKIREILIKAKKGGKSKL
Outline: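 Quantitative HTS format; KM concentrations of both substrates. Purified P. pyralis FLuc activity quantified from luminescence images.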

[3] = qHTS assay to identify small molecule agonists of the constitutive androstane receptor (CAR) signaling pathway - cell viability counter screen (AID 1224836); further: nearly all actives have a fitted effect of over 45% in size; further: potency means the concentration at half of the fitted maximal effect
Outline: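 Cells were seeded and incubated 4 hrs. Compounds were added across 15 concentrations together with PK11195 at 0.75 uM final. Plates were incubated 23 hrs at 37 C. CellTiter-Fluor was added and fluorescence measured.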

[4] = qHTS assay to identify small molecule antagonists of the constitutive androstane receptor (CAR) signaling pathway - cell viability counter screen (AID 1224837); further: nearly all actives have a fitted effect of over 45% in size
Outline: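 Counter screen run in HepG2-CYP2B6-hCAR cells: 4 hr settle, compound titration (15 concentrations) with 50 nM CITCO, 23 hr at 37 C/5% CO2, CellTiter-Fluor fluorescence.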

[5] = qHTS assay to identify small molecule antagonists of the estrogen related receptor signaling pathway with the pleiotropic PPARgamma coactivator (PGC) from Tox21 10K library - cell viability counter screen (AID 1224840; active means well fitted cell-killing curve with a large enough effect in the repeat runs, not every such curve was filed as active; further: nearly all actives have a fitted effect of over 40% in size; further: potency means the concentration at half of the fitted maximal effect)
Outline: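 Following seeding of 2,000 PGC/ERR cells/well and 6 hours' incubation, test compounds were delivered in DMSO. The plates then sat 17.5 hours at 37 C before a fluorogenic live-cell protease reagent (CellTiter-Fluor) was read after 30 min.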

[6] = qHTS assay to identify small molecule antagonists of the estrogen related receptor signaling pathway with the pleiotropic PPARgamma coactivator (PGC) from Tox21 10K library (AID 1224841; call rule not given here; further: actives are mostly falling curves and most rising ones were filed inactive; nearly all actives have a fitted effect of over 50% in size; further: potency means the concentration at half of the fitted maximal effect)
Outline: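 qHTS antagonist format: PGC/ERR cells, 2k/well, compound in DMSO by pin transfer after 6 h attachment, 18 h treatment at 37 C, One-Glo luminescence read at 30 min.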

[7] = qHTS assay to identify small molecule agonists of the estrogen related receptor signaling pathway with the pleiotropic PPARgamma coactivator (PGC) from Tox21 10K library (AID 1224842); further: nearly all actives have a fitted effect of over 15% in size
Outline: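 PGC/ERR reporter cells (NTP line) were seeded 2,000 per well, rested 6 h at 37 C/5% CO2, then pin-dosed with compounds in DMSO for 18 h at 37 C; luciferase read by One-Glo luminescence after 30 min at room temperature.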

[8] = biological target: Thyrotropin receptor (Homo sapiens) (UniProt P16473); experiment: qHTS assay to identify small molecule agonists of the thyroid stimulating hormone receptor (TSHR) signaling pathway (AID 1224843; calls by dose curve; further: nearly all actives have a fitted effect of over 45% in size; further: potency means the concentration at half of the fitted maximal effect)
Thyrotropin receptor (Homo sapiens), sequence (P16473 whole entry, looked up): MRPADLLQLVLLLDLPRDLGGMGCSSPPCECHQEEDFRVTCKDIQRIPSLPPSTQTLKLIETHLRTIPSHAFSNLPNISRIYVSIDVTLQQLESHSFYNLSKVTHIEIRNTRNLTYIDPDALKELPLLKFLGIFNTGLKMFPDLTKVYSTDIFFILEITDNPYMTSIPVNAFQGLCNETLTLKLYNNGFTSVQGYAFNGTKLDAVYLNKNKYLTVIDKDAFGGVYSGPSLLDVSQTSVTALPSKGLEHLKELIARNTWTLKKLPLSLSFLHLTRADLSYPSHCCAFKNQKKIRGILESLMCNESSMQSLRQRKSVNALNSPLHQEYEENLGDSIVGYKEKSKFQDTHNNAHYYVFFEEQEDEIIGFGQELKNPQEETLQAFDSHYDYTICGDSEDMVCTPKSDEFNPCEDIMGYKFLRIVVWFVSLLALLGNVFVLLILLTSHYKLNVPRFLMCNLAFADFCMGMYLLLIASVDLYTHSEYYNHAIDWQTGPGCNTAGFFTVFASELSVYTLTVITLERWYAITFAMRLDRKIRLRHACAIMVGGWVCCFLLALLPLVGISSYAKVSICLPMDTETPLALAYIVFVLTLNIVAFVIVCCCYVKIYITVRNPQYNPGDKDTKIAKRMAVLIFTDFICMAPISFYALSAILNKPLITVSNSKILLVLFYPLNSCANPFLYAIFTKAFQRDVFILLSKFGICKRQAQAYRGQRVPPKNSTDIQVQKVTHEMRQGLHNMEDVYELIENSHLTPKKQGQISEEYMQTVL
Outline: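 TSHR-expressing HEK293 cells (800 per well) were exposed to compounds for 30 min at room temperature. cAMP was then detected by HTRF competition with cAMP-d2 and anti-cAMP cryptate, read after 1 h at room temperature. Fifteen concentrations, triplicate.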

[9] = qHTS assay to identify small molecule agonists of the hypoxia (HIF-1) signaling pathway - cell viability counter screen (AID 1224844; calls by dose curve; further: nearly all actives have a fitted effect of over 50% in size; further: potency means the concentration at half of the fitted maximal effect)
Outline: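 Cells (HRE-bla ME-180, 2,000 per well) sat 5 hrs at 37C, got compound for 17 hrs, were read for CCF4-AM FRET, and were finally lysed with CellTiter-Glo for a 30 min room-temperature luminescence read.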

[10] = qHTS assay to identify small molecule agonists of H2AX (AID 1224845; active means well fitted activation curve with a large enough effect in the signal ratio in the repeat runs, not every such curve was filed as active; the % refers to the signal ratio)
Outline: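 Wild-type CHO-K1 cells plated overnight, then exposed 3 hr at 37C to compounds at 15 concentrations (0.76% DMSO). Lysed, then HTRF anti-pH2AX(S139)-cryptate/anti-H2AX-d2 detection after 24 hr at room temperature; emissions 665 and 620 nm.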

[11] = qHTS assay to identify small molecule agonists of H2AX - cell viability counter screen (AID 1224847; calls by dose curve; further: nearly all actives have a fitted effect of over 30% in size; further: potency means the concentration at half of the fitted maximal effect)
Outline: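 Cytotoxicity counter screen in wild-type CHO-K1 cells: a 3 hr compound treatment at 37C across 15 concentrations, followed by CellTiter-Glo luminescence to gauge viable cells.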

[12] = qHTS assay to identify small molecule antagonists of the estrogen related receptor (ERR) signaling pathway from Tox21 library (AID 1224848); further: nearly all actives have a fitted effect of over 50% in size; further: potency means the concentration at half of the fitted maximal effect
Outline: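 Cells: ERR line, 2,000/well; 6 h preincubation 37 C/5% CO2. Cpd in DMSO via pin tool; 18 h, 37 C. ONE-Glo, 30 min RT, luminescence.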

[13] = qHTS assay to identify small molecule agonists of the estrogen related receptor (ERR) signaling pathway from Tox21 library (AID 1224849; calls by dose curve; further: nearly all actives have a fitted effect of over 15% in size); conditions: ERR reporter cell line, ONE-Glo luciferase, 18 h
Outline: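 Screening used an NTP-provided ERR luciferase cell line. Compounds in DMSO were added 6 h after seeding and left 18 h at 37 C before a 30 min ONE-Glo step and luminescence reading.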

[14] = qHTS RealTime-Glo MT Cell Viability Assay in HepG2 cells - 24 hour (AID 1224867); further: nearly all actives have a fitted effect of over 50% in size; further: potency means the concentration at half of the fitted maximal effect
Outline: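 Tox21 10K library screened in qHTS format on HepG2 cells carrying RealTime-Glo reagents. Compounds were added after a 5 h preincubation, and the luminescent signal from continuous culture was measured repeatedly during 40 h treatment.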

[15] = A CellTox Green Cytotoxicity Assay to monitor cytotoxicity in HEK293 cells - 0 hour (AID 1224869); further: nearly all actives have a fitted effect of over 50% in size
Outline: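 Fluorescence intensity, read at 0, 8, 16, 24, 32 and 40 h of compound treatment, reflected dye binding to DNA of dead HEK293 cells; compounds (23 nL, DMSO) were added 5 h after plating cells with reagent.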

[16] = biological target: Nuclear receptor subfamily 1 group I member 3 (Homo sapiens) (UniProt Q14994); experiment: qHTS assay to identify small molecule agonists of the constitutive androstane receptor (CAR) signaling pathway (AID 1224839); further: nearly all actives have a fitted effect of over 15% in size; further: potency means the concentration at half of the fitted maximal effect;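 on activation: HepG2 cells stably carrying human CAR and a CYP2B6 luciferase reporter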
Nuclear receptor subfamily 1 group I member 3 (Homo sapiens), sequence (Q14994 whole entry, looked up): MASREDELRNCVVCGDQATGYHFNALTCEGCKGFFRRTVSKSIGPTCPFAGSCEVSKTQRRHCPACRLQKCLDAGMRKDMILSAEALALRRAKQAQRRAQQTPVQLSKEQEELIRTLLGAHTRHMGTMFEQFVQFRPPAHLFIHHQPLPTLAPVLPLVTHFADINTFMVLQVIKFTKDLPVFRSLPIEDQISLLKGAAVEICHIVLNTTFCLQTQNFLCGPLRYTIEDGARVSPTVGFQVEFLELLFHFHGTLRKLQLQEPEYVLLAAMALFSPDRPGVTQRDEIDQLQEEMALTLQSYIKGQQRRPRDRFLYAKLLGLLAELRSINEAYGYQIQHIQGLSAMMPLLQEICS
Outline: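 Cells were plated and incubated 4 hrs, then dosed with compounds at 15 concentrations. PK11195 was added to 0.75 uM final. After 24 hrs at 37 C, luciferase luminescence was measured.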

[17] = qHTS assay to identify small molecule agonists of the hypoxia (HIF-1) signaling pathway (AID 1224846; active means well fitted activation curve with a large enough effect in the signal ratio in the repeat runs, not every such curve was filed as active; the % refers to the signal ratio)
Outline: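 A low-serum medium (0.5% dialyzed FBS) holding 2,000 HRE-bla ME-180 cells per well is preincubated for 5 hrs, dosed with compounds by pintool, and kept a further 17 hrs at 37C, 5% CO2 before CCF4-AM FRET detection of beta-lactamase.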

[18] = qHTS RealTime-Glo MT Cell Viability Assay in HEK293 cells - 32 hour (AID 1224868); further: nearly all actives have a fitted effect of over 50% in size; further: potency means the concentration at half of the fitted maximal effect
Outline: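 Luminescence generated by NanoLuc from substrate produced by living HEK293 cells served as the viability signal. Each value reflects the reading at its stated time point during continuous 40 h compound exposure at 37 C.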

[19] = biological target: Nuclear receptor subfamily 1 group I member 3 (Homo sapiens) (UniProt Q14994); experiment: qHTS assay to identify small molecule antagonists of the constitutive androstane receptor (CAR) signaling pathway (AID 1224838);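 further: HepG2 cells stably expressing hCAR with CYP2B6 luciferase reporter stimulated by CITCO; nearly all actives have a fitted effect of over 40% in size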; further: potency means the concentration at half of the fitted maximal effect
Outline: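 Cell line: HepG2 double-stable for hCAR and CYP2B6-2.2kb reporter. Agonist: CITCO, 50 nM final. Compounds: 15 concentrations, 24 h, 37 C. Detection: ONE-Glo luminescence.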

Structure (SMILES)	Potency [1]	Potency [2]	Potency [3]	Potency [4]	Potency [5]	Potency [6]	Potency [7]	Potency [8]	Potency [9]	outcome [10]	Potency [11]	Potency [12]	activity change, positive = activation ([13]; at 42.5 µM (top of the series))	activity change, positive = activation ([13]; at 92.4 µM (top of the series))	Potency [14]	Potency [15]	Potency [16]	Potency [17]	Potency [18]	Potency [19]
O=C=Nc1ccc(Cc2ccc(N=C=O)cc2)cc1	inactive	inactive	inactive	inactive	inactive	inactive	inactive	inactive	inactive	inactive	inactive	inactive	2.14% (inactive)	-19.6% (inactive)	inactive	inactive	–	–	–	–
CC(C)CC(C)(O)C#CC(C)(O)CC(C)C (stereo not drawn)	inactive	–	inactive	inactive	inactive	inactive	inactive	inactive	inactive	inactive	inactive	inactive	–	-11.8% (inactive) and -19.1% (inactive)	inactive	inactive	inactive	inactive	–	–
CN(C)C(=N)N=C(N)N	inactive	–	inactive	inactive	inactive	–	–	inactive	inactive	inactive	inactive	–	–	–	inactive	inactive	inactive	inactive	inactive	–
CN(C)CCC=C1c2ccccc2CCc2ccccc21	68.6 µM (active) and 48.6 µM (active) and inactive	inactive	–	–	48.6 µM (active) and inactive	–	–	–	38.9 µM (active)	inactive	113 µM (active) and inactive	–	–	–	inactive and 43.6 µM (active)	inactive	inactive	–	–	48.6 µM (active)
CC(C)=CCC/C(C)=C\CO	inactive	inactive	inactive	inactive	inactive	–	–	inactive	inactive	inactive	inactive	–	–	–	inactive	inactive	–	–	inactive	–
c1ccc2sc(SSN3CCOCC3)nc2c1	inactive	22.4 µM (active) and 15.9 µM (active)	inactive	–	inactive	inactive	inactive	inactive	54.8 µM (active) and 54.9 µM (active)	–	–	inactive	–	4.82% (inactive) and -28.8% (inactive)	54.9 µM (active)	inactive	–	–	21.8 µM (active) and 43.6 µM (active)	–
COc1ccccc1/C=C/C=O	–	inactive	inactive	inactive	inactive	–	–	31.4 µM (active) and 54.5 µM (active)	inactive	inactive	inactive	–	–	–	inactive	inactive	–	inactive	–	–
Cc1ccc(C(=O)c2cc(O)c(O)c([N+](=O)[O-])c2)cc1	43.3 µM (active)	63.3 µM (active) and 34.7 µM (active)	43.3 µM (active)	–	43.3 µM (active) and inactive	30.6 µM (active)	inactive	inactive	inactive	–	inactive	30.6 µM (active) and 26.6 µM (active)	-49.4% (inactive)	-70.9% (inactive)	inactive	inactive	–	inactive	–	–
CN1C(C(=O)Nc2ccccn2)=C(O)c2ccccc2S1(=O)=O	inactive	–	inactive	inactive	inactive	–	–	inactive	inactive	inactive	inactive	–	–	–	inactive	inactive	inactive	–	inactive	inactive
O=P(O)(O)O	inactive	–	inactive	inactive	inactive	–	–	inactive	inactive	inactive	inactive	–	–	–	inactive	inactive	–	inactive	inactive	–
NC=O	inactive	inactive	inactive	inactive	inactive	inactive	inactive	–	inactive	inactive	inactive	inactive	–	6.78% (inactive) and -1.46% (inactive)	inactive	inactive	–	inactive	inactive	–
CC(C)=CCCC(C)CCO (stereo not drawn)	inactive	inactive	inactive	inactive	inactive	–	–	inactive	inactive	inactive	inactive	–	–	–	inactive	inactive	–	inactive	inactive	–
O=C1c2cccc(O)c2C(=O)c2c(O)cccc21	–	inactive	inactive	inactive	inactive	39 µM (active) and inactive	inactive	inactive	inactive	inactive	inactive	–	-19.1% (inactive)	-20.9% (inactive)	inactive	inactive	inactive	inactive	–	inactive
O=C(c1ccccc1)c1ccc(O)cc1O	69.9 µM (active) and inactive	89.4 µM (active)	inactive	–	inactive	–	–	inactive	inactive	inactive	inactive	–	–	–	inactive	inactive	61.1 µM (active)	inactive	inactive	–
CCCCOCCOCCO	inactive	inactive	inactive	inactive	inactive	–	–	inactive	inactive	inactive	inactive	–	–	–	inactive	inactive	–	inactive	inactive	–
